Screening data from PubChem.
LGR2 antag: inhibitors of bursicon-induced Drosophila LGR2 receptor cAMP signaling; HEK293 LGR2, CRE-luciferase, bursicon-stimulated, 4 h; inhibition, % at 9.99 µM; 380,000 tested, 0.35% active; AID 720647;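 active = drop in luminescence signal, shown as inhibition above about 50% in the replicate tests, limit read from the data, passing the limit was not always enough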;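 also: agonist challenge used bursicon conditioned medium at about half maximal strength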
TROY signal inh: inhibitors of TROY-dependent NF-kB signaling. Q293 LMP1-TROYcd NF-kB luciferase reporter, 4 h. AID 1347056. 360,000 tested, 0.98% active. inhibition, % at 10 µM;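 active = compounds whose plate-normalised and pattern-corrected inhibition of the luciferase reporter signal at the single screening dose is 50% or more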
LMP1 NFkB inh: inhibitors of Epstein-Barr LMP1-induced NF-kappaB reporter; LMP1-induced NF-kappaB luciferase reporter cells, luminescence; inhibition, % at 12.5 µM; 350,000 tested, 0.69% active; AID 504558; in the data active = inhibition above about 41%;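 also: 0% = neutral control wells and 100% = reference inhibitor control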
TWEAK-Fn14 inh: inhibitors of TWEAK-Fn14 interaction signaling. TWEAK-stimulated Fn14 reporter cells, luciferase luminescence, 8 h. inhibition, % at 10 µM. 360,000 tested, 2% active. AID 1159606; in the data active = inhibition above about 50%
HSF1 inh: HSF1 inhibition. activity change, negative = inhibition, % at 7.5 µM (by protocol). NIH3T3-HGL HSE-luciferase, MG132-induced, luminescence 8 h; active compounds read low. 300,000 tested, 0.77% active. AID 2098;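 active = more than half of replicate wells show activity change below -50%, luminescence cut by over half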;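 also: luciferase reports HSF-1 transcriptional activity via heat shock element; 0% = median of DMSO wells and -100% = zero luminescence signal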
HSF-1 act: increases HSF-1 driven luciferase reporter signal; 300,000 tested, 1.7% active; NIH3T3-HGL HSF-1 luciferase reporter, MG132, 8 h; 100% = twice DMSO control signal; activation, % at 9 µM;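 active = mean replicate activation of at least 50% with a set share of replicates each reaching 50%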;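 also: 0% = median of the neutral control wells and 100% = twice that signal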
* = called active by the depositor; ? = inconclusive; . = not tested or not shown. Compounds with a hit are over-represented: about 3.6% of the library has one in this group of screens.

SMILES	LGR2 antag	TROY signal inh	LMP1 NFkB inh	TWEAK-Fn14 inh	HSF1 inh	HSF-1 act
COc1ccc2oc(C(=O)N3CCc4ccccc43)c(C)c2c1	59*	63*	37	73*	?	-59
OC[C@@H](O)[C@@H](O)[C@H](O)[C@H](O)CO	.	-2	47*	-6	-36	-49
Cc1cc(=O)[nH]c(-n2nc(C)cc2C)n1	.	9	-1	11	2	3
CC(C)NC(=O)CN(C(=O)CCC(=O)Nc1nccs1)c1ccc2c(c1)OCO2	-2	-18	-6	-16	22	66*
Oc1ccc(-c2csc(Nc3ncccn3)n2)cc1	-65	-62	1	4	44	60*
COC(=O)Cc1[nH]n(-c2nc3ccccc3s2)c(=O)c1C(C)=Nc1ccc(C)cc1	53*	82*	82*	91*	2	6
O=C(N/N=C/c1ccccc1)C(=O)N/N=C/c1ccccc1	-1	10	-4	1	5	2
O=C(Cc1ccccc1)N1CC[C@@H]2[C@H](CO)Nc3ccc(C#Cc4cccc(F)c4)cc3[C@@H]21	11	.	.	.	.	.
COc1ccc(-n2ncc3c(N4CCC(C)CC4)ncnc32)cc1	?	69*	35	66*	-16	-19
O=C(NCC[C@H]1CC[C@H](NS(=O)(=O)c2ccc(Cl)cc2)[C@@H](CO)O1)c1ccccc1F	-55	.	.	.	.	.
COc1ccc(C(=O)Nc2nc3ccccc3c(=O)[nH]2)cc1	?	-25	-1	53*	14	32
Cc1ccc(CCNC(=O)Cc2ccc(NC3=NC4CS(=O)(=O)CC4S3)cc2)cc1 (stereo unspecified)	6	4	85*	7	-38	-53
O=C(CN1CCOCC1)N[C@H]1CC[C@H](CCNC(=O)C2CCCCC2)O[C@H]1CO	19	.	.	.	.	.
C[C@H](NC(=O)C[C@H]1C=C[C@@H](NC(=O)C2CCC2)[C@H](CO)O1)c1ccccc1	-1	.	.	.	.	.
O=C(Nc1ccc(NC(=O)c2cccs2)cc1Cl)c1ccco1	.	-15	-26	-16	32	31
COc1ccc2c3c([nH]c2c1)[C@H](CO)N(C(=O)c1ccncc1)CC31CCN(C(=O)C2CCC2)CC1	-3	.	.	.	.	.
Fc1ccc(-c2nnc3ccc(N4CCc5ccccc5C4)nn23)cc1	19	14	4	29	64	80*
CCCCOc1ccc(CSc2ncn[nH]2)cc1	.	-35	-20	-6	31	86*
C[C@@H]1CN([C@H](C)CO)C(=O)c2cc(NC(=O)CCCN(C)C)ccc2O[C@@H](C)CCCCO[C@H]1CN(C)Cc1ccccc1	8	.	.	.	.	.
O=C(COc1ccccc1)NNc1nc2c(F)cc(F)cc2s1	16	7	4	3	7	7
O=C(/C=C/c1ccc2c(c1)OCO2)c1ccc[nH]1	-34	-34	-15	16	26	62*
O=C1/C(=C/c2cccc([N+](=O)[O-])c2)CSc2ccc(Cl)cc21	-4	-13	-9	-16	26	12
COc1ccc(COCC(O)CN2CCC(CN3C(=O)c4cccc5cccc(c45)C3=O)CC2)cc1OC (stereo unspecified)	27	2	0	-20	3	7
Cc1noc(C)c1S(=O)(=O)N(C)C[C@H]1OCCCC[C@@H](C)Oc2ccc(NC(=O)NC3CCCCC3)cc2C(=O)N([C@@H](C)CO)C[C@H]1C	-2	.	.	.	.	.
COC(=O)c1ccc(C(=O)Nc2ccc3nc(-c4ccncc4)[nH]c3c2)cc1	-10	-6	9	35	-8	-5
SMILES	LGR2 antag	TROY signal inh	LMP1 NFkB inh	TWEAK-Fn14 inh	HSF1 inh	HSF-1 act
Fc1ccc(-c2nc3c4ccccc4ccn3c2Cc2ccccc2C(F)(F)F)cc1	.	59*	.	-2	.	.
COC(=O)c1ccc(N/C=C\C(=O)c2ccc3c(c2)OCO3)cc1	-72	-37	1	1	-11	-19
O=C(C[C@@H]1C[C@H]2c3cc(NC(=O)Nc4ccc(C(F)(F)F)cc4)ccc3O[C@H]2[C@@H](CO)O1)NCc1ccccn1	-3	.	.	.	.	.
CCN(CC)c1ccc(/C=N/NC(=O)c2ccoc2C)cc1	.	42	-1	63*	9	30
Nn1cnnc1N/N=C/c1ccc(F)cc1	6	-5	3	-9	37	55*
CC(=O)c1sc(NC(=O)C2COc3ccccc3O2)nc1C (stereo unspecified)	.	56*	49*	87*	-1	-5
CCOC(=O)N1CCN(C(=O)C2CCC(=O)N(Cc3ccccc3OC)C2)CC1 (stereo unspecified)	-7	-10	46*	-21	.	.
Cc1ccc([N+](=O)[O-])cc1N(CC(=O)NC1CCCC1)S(C)(=O)=O	-11	-7	-2	-5	9	-10
COc1ccc2nc3oc(C(=O)NC4CCN(Cc5ccccc5)CC4)cc3cc2c1	.	-15	0	53*	.	.
COc1ccccc1N(C)S(=O)(=O)c1ccc(C(=O)OCC(=O)N(C)c2ccccc2)cc1	-10	1	1	11	-7	-19
C[C@H]1CN([C@@H](C)CO)C(=O)Cc2cc(NC(=O)Cc3ccccc3)ccc2O[C@@H]1CN(C)Cc1ccc(C(F)(F)F)cc1	-16	.	.	.	.	.
Cc1cccc(S(=O)(=O)N2CC[C@@H]3[C@@H](CO)Nc4ccc(C#Cc5cccnc5)cc4[C@@H]32)c1	-7	.	.	.	.	.
COc1ccc2c3c([nH]c2c1)[C@H](CO)N(C(=O)C1CCOCC1)CC31CN(Cc2cccc(F)c2)C1	-3	.	.	.	.	.
COc1cc(CN2CC3(CCN(S(=O)(=O)c4cccc(F)c4)CC3)c3c([nH]c4cc(OC)ccc34)[C@H]2CO)cc(OC)c1	7	.	.	.	.	.
C=CCc1ccc(OCc2ccc(C(=O)Nc3ccc(NC(C)=O)cc3)o2)c(OC)c1	-87	-60	-25	-2	27	57*
O=C(NCC[C@H]1CC[C@@H](NC(=O)c2ccc3c(c2)OCO3)[C@@H](CO)O1)Nc1cc(F)ccc1F	1	.	.	.	.	.
Cn1c(-c2nonc2N)nc2ccccc21	-6	-5	-7	-4	-74*	-79
COc1ccccc1N(C)S(=O)(=O)c1ccc(C(=O)NC(C)c2ccccc2)cc1 (stereo unspecified)	11	-13	-4	3	-67*	-74
CCCC(=O)Nc1ccc2c(c1)C(=O)N(C)[C@@H]1CC[C@H](CC(=O)NCCc3ccncc3)O[C@H]1CO2	0	.	.	.	.	.
C[C@H](CO)N1C[C@H](C)[C@@H](CN(C)Cc2ccccc2C(=O)O)Oc2ncc(C#CC3CC3)cc2C1=O	-2	.	.	.	.	.
CN(Cc1ccccc1)C1=CC(=[N+]2CCCCC2)CC(C)(C)C1	17	43	44*	35	2	-11
Cc1cccc(NC(=O)C2SC(=Nc3c(C)cccc3C)C(C(=O)N3CCOCC3)=C2N)c1 (stereo unspecified)	-12	8	-1	16	-72*	-71
O=S(=O)(c1cccc(NC(=S)N2CCN(c3ccc(F)cc3)CC2)c1)C(F)F	12	37	17	38	-14	7
CCC(=O)N(C)C[C@@H]1Oc2cc(C#CC3CC3)ccc2S(=O)(=O)N([C@H](C)CO)C[C@@H]1C	7	.	.	.	.	.
Nc1cccc2c1C(=O)N(C(=O)/C=C/c1ccc(F)cc1)C2=O	47	16	-9	84*	44	61*
